Screening data from PubChem.
HepG2 viability: kills HepG2 cells in TGF-b inhibitor counter-screen | 410,000 compounds, 0.76% hits | AID 588856 | Potency, µM (titrated, usually from 46.1 µM), for inactives: top-dose activity change, negative = cytotoxicity, actives largely listed as cytotoxic | HepG2 CAGA-GFP viability, ATP luminescence, 18 h
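HepG2 CAGA-GFP cells (1000/well, DMEM with 1% FBS) received compound, then TGF-beta at 500 pg/mL final, and were incubated 18 hours at 37 degrees C. Viability was read by CellTiter-Glo luminescence. Media-only wells were set as complete cell-killing and DMSO as no toxicity.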
12-LOX inh: ALOX12 (human) lipoxygenase inhibition. P18054. purified 12hLO, xylenol orange hydroperoxide absorbance. Potency, µM (titrated, usually from 108 µM), for inactives: top-dose activity change, negative = inhibition, actives largely listed as inhibitors. 580,000 compounds, 1.1% hits; note: % is set by controls: 0 for no effect and ±100 for the full control effect
Target sequence (P18054 whole entry, looked up): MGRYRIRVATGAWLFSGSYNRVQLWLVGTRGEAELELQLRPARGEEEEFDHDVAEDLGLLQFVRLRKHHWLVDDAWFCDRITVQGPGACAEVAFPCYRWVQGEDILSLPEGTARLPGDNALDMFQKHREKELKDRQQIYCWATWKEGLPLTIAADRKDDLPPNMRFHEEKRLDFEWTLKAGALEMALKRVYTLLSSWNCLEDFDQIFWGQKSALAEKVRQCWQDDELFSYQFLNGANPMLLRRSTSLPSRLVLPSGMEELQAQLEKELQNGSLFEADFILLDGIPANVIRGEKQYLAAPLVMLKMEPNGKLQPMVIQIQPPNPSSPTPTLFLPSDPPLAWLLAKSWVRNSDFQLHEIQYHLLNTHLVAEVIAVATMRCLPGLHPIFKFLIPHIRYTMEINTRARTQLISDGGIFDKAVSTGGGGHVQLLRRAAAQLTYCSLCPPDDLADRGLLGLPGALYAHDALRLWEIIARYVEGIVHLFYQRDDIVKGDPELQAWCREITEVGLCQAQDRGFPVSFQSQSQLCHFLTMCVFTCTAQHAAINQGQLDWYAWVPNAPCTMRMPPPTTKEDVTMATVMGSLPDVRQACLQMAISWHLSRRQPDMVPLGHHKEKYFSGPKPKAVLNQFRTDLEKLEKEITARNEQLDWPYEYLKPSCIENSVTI
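Hydroperoxide product was detected by ferrous iron/xylenol orange as the 573 to 405 nm absorbance ratio. Arachidonic acid at 40 uM (final) was turned over for 30 min at room temperature by 150 nM human 12hLO, pH 7.0 Hepes buffer, after 15 min compound preincubation.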
S2 tox: reduces viability in counter-screen for ATXN expression inhibitors | Potency, µM (series often up to 56.7 µM), actives largely listed as cytotoxic | 400,000 compounds, 0.49% hits | AID 651635 | S2 cells (HEK-293 line with an ATXN2-luciferase reporter) viability, CellTiter-Fluor protease fluorescence, 24 h; note: nearly all actives have a fitted effect of over 40% in size
TGFb inhibitor: inhibitors of TGF-b signaling; AID 588855; HepG2 CAGA-GFP TGF-b/SMAD3 reporter, GFP fluorescence, 18 h; TGF-beta stimulated, 500 pg/mL final; 410,000 compounds, 1.2% hits; Potency, µM (series often up to 46.1 µM), without a hit: top-dose activity, negative = inhibition, usual class: inhibitors; note: % is set by controls: 0 for no effect and ±100 for the full control effect; nearly all actives have a fitted effect of over 65% in size
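First, reporter cells (HEPG2 CAGA-GFP) rested 2 h at 37 degrees C. Next, compounds were pinned in and TGF-beta added to 500 pg/mL final. After 18 h, GFP was imaged per cell and summed per well.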
ATXN2 expr inh: ATXN2 expression inhibition; AID 1745845; 360,000 compounds, 0.72% hits; HEK-293 ATXN2-luciferase reporter, luminescence, 24 h; Potency, µM (top dose mostly 57 µM), for inactives: at the highest dose activity change, negative = inhibition, usual class: inhibitors; note: % is set by controls: 0 for no effect and ±100 for the full control effect; nearly all actives have a fitted effect of over 55% in size
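qHTS (up to 57 uM final) was run with 24 h compound exposure of reporter cells at 37 °C. Each well was multiplexed: SteadyGlo luminescence measured ATXN2-luciferase expression after a fluorogenic Gly-Phe-AFC viability readout (25 uM final).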
Numbers without * were called inactive; i = inactive; ? = inconclusive; · = no result given; [ ] = dose if it differs, or a comment. In the library only some 2.7% were active in any assay of this set; here they are far more common. Calls come from the whole dose curve; as a rule, active = well fitted curve in the direction sought with a large enough effect; inconclusive = small, poorly fitted or top-dose-only effect, or another doubt; inactive = no such curve, though single readings can be large; an effect the other way counts as inactive or inconclusive. Potency is the fitted concentration of half-maximal effect.

SMILES	HepG2 viability	12-LOX inh	S2 tox	TGFb inhibitor	ATXN2 expr inh
Cc1cccc(NC(=S)NC2CCCC2)c1C	-32%	?	?	-13%	-13%
O=C(Nc1cc(Cl)ccc1O)c1cc(-c2ccc3c(c2)OCO3)on1	-22%	?	i	-3%	57%
CCOc1cccc(C(=O)NNC(=O)C2C3CCC(C3)C2C(=O)O)c1 (stereo not given)	·	4%	·	·	·
O=S(=O)(NC[C@H]1O[C@@H](CO)[C@@H](O)[C@H]1N1CCOCC1)c1ccccc1	·	-2%[176 µM]	·	·	·
O=C(Nc1ccc(CC(=O)N2CCOCC2)cc1)c1ccc(Cl)cc1	·	21%	·	·	·
Cc1cc(NC(=O)CCS(=O)(=O)c2nc(-c3ccccc3)cc(C(F)(F)F)n2)no1	-105%	0%	20µM*	?	?
CC(=O)c1cccc(Nc2nc(-c3ccc(C)cc3)nc3ccccc23)c1	·	18%	·	·	·
N#C/C(=N\Nc1ccc(S(=O)(=O)N2CCCCCC2)cc1)C(N)=S	-32%	?	i	?	-13%
CCCCCCN(C(=O)CCl)c1ccccc1	-115%	?	?	22µM*	·
CCCC(NC(=O)Cn1nnn(-c2ccccc2)c1=O)c1ccccc1 (stereo not given)	·	-1%	·	·	·
N#CCCn1cc(/C=N/NC(N)=S)c(-c2ccccc2)n1	-24%	25µM*	i	-19%	-11%
Nc1ccc(O)cc1	14µM*	?	?	4.5µM*	-7%
O=C(Nc1ccc(Cc2ccncc2)cc1)c1ccc([N+](=O)[O-])o1	-33%	21%	i	16µM*	9%
CN(C)Cc1ccc(CNC(=O)CNC(=O)Nc2ccccc2)cc1	·	14%	·	·	·
Cc1ccc(-c2ccc(C3C(C#N)=C(N)Oc4n[nH]c(C)c43)o2)cc1 (stereo not given)	16µM*	-13%	i	?	-3%
CC(=O)CCS(=O)(=O)c1ccc(Oc2ccc(S(=O)(=O)CCC(C)=O)cc2)cc1	5.6µM*	-3%	i	?	26%
C[S+](=O)([O-])CCn1ncc2cc(OCc3cccc(-c4cccc(O)c4)c3)ccc21	·	-13%[176 µM]	·	·	·
CC(/C=N/n1c(-c2cc(C)[nH]n2)n[nH]c1=S)=C\c1ccco1	26%	?	i	10%	-3%
NC(c1ccccc1)c1csc(NC(=O)Nc2ccc(OC(F)(F)F)cc2)n1 (stereo not given)	-112%	?	·	?	-15%
O=C(CN1CC(c2ccccc2)CC1=O)N/N=C/c1cc(Br)ccc1O (stereo not given)	2%	?	i	-12%	14µM*
Cc1ccc(C(=O)Nc2ccccc2C(=O)O)cc1S(=O)(=O)NCc1ccccc1	3%	0%	i	0%	0%
O=C(NC(c1ccccc1)c1ccccc1)C(=O)c1c[nH]c2ccccc12	·	-24%	·	·	·
C/C(=N\NC(=O)c1cc(C2CC2)nc2ccccc12)c1ccc(O)cc1O	-17%	-4%	?	?	2.5µM*
CN(CCCC(=O)OC(C)(C)C)C(=O)/C=C/c1ccc(Cl)cc1	·	-27%	·	·	·
COc1ccccc1N(CCC#N)C(=O)CSc1ncnc2sc(C)c(C)c12	·	-4%	·	·	·
SMILES	HepG2 viability	12-LOX inh	S2 tox	TGFb inhibitor	ATXN2 expr inh
O=C(CCS(=O)(=O)c1nc(-c2ccc3c(c2)OCO3)cc(C(F)(F)F)n1)Nc1ccc(F)cc1F	-70%	?	·	18µM*	·
CC(C)(C)c1ccc(C(=O)N2CCCCCC2=O)cc1	-20%	0%	i	13%	6.3µM*
O=C(O)CCc1conc1-c1cccc(F)c1	·	14%	·	·	·
C#CC(=O)N(c1ccc(OC)c(OC)c1)C(C(=O)NC1CCCC1)c1cccs1 (stereo not given)	13µM*	-1%	·	?	?
CCCCCCCNC(=O)C1(CC2CC(c3cccc(Br)c3)=NO2)CCN(C(=O)CCCCCBr)CC1 (stereo not given)	-38%	40µM*	?	?	?
Oc1ccc(-c2csc(Nc3ccccn3)n2)cc1O	-31%	20µM*	i	?	·
CCC(C)[C@H](NC(=O)Nc1ccc2oc(-c3cccnc3)nc2c1)C(=O)OC (stereo not given in full)	·	-24%	·	·	·
